HPGD inh: qHTS Assay for Inhibitors of HPGD (15-Hydroxyprostaglandin Dehydrogenase). 15-hydroxyprostaglandin dehydrogenase [NAD(+)] (Homo sapiens), P15428. purified HPGD, NADH fluorescence kinetic, PGE2 substrate. 150,000 tested, 4.3% active. Potency, µM, without a hit: at the top dose activity change, negative = inhibition, actives largely listed as inhibitors; active = well fitted inhibition curve with a large enough effect, not every such curve was filed as active; inconclusive = small, poorly fitted or top-dose-only effect, or another doubt; inactive = no such curve, though single readings can be large or run the other way; also: potency is read from the fitted curve at half-maximal effect
Target sequence (P15428 whole entry, looked up): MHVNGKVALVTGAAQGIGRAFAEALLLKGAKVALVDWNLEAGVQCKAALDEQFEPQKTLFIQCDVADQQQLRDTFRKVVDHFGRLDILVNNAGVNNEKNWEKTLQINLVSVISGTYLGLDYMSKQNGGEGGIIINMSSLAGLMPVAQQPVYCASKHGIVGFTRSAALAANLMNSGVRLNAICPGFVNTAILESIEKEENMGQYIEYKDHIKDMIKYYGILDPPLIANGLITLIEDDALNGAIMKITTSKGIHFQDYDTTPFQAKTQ
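NADH formation kinetics: reaction with 30 uM PGE2 and 1 mM NAD+ (final), 20 nM enzyme, Tris-HCl pH 8 with Tween 20, after 15 min compound preincubation at room temperature. Fluorescence change, last versus first of five reads.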
ALDH1A1 inh: qHTS Assay for Inhibitors of Aldehyde Dehydrogenase 1 (ALDH1A1). 220,000 tested, 7.3% active. Purified ALDH1A1, NADH fluorescence, propionaldehyde substrate. AID 1030, 2008. Potency, µM (doses to about 75.3 µM), for inactives: at the top dose activity, negative = inhibition, usual class: inhibitors; active = well fitted inhibition curve with a large enough effect, not every such curve was filed as active; inconclusive = small, poorly fitted or top-dose-only effect, or another doubt; inactive = no such curve, though single readings can be large or run the other way;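 also: potency is read from the fitted curve at half-maximal effect; plate controls were no enzyme wells and a reference inhibitor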
PNC inhibitor: High Content Assay for Compounds that inhibit the Assembly of the Perinucleolar Compartment; 140,000 tested, 3.1% active; activity change (PNC), negative = inhibition, % at 10 µM; PC3M PTB-GFP, PNC prevalence imaging, 16 h; hits give low values;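 active = readout at or below -70, meaning at least 70% loss of cells showing the perinucleolar compartment, a nuclear body marking cancer cells; inconclusive = readout between -30 and a set limit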;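 also: plate controls were DMSO wells for no effect and camptothecin positive control wells for full effect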
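PC3M cells stably expressing PTB-GFP, 750–1000 cells/well, treated 16 h at 37 °C with compound (23 nl of library stock), in duplicate. After paraformaldehyde fixation and Hoechst stain, imaged at 20x; PNC prevalence scored by image analysis.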
12-hLO inh: qHTS Assay for Inhibitors of 12-hLO (12-human lipoxygenase); purified 12-hLO, xylenol orange hydroperoxide absorbance; Potency, µM (top dose mostly 57.1 µM), for inactives: top-dose activity change, negative = inhibition, usual class: inhibitors; 150,000 tested, 0.12% active; also: potency is read from the fitted curve at half-maximal effect; nearly all actives have a fitted effect of over 55% in size
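Xylenol orange chromogenic assay: hydroperoxide from 12hLO oxidises Fe(II), giving red-shifted Fe(III)-XO absorbance. Conditions: 150 nM enzyme, 40 uM arachidonic acid, 25 mM Hepes pH 7.0, 0.01% Triton X-100, 30 min, room temperature.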
IMPase inh: qHTS Assay for Identifying the Cell-Membrane Permeable IMPase Inhibitors. 120,000 tested, under 10 active. CHO-M1 cells, IP1 accumulation, HTRF TR-FRET ratio. inhibition (IP1 accumulation), % at 46.1 µM. AID 901, 2007; active = well fitted curve in the direction sought with a large enough effect in the signal ratio, not every such curve was filed as active; inconclusive = small, poorly fitted or top-dose-only effect, or a change in a side signal; inactive = no such curve, though single readings can be large or run the other way; the % refers to the signal ratio;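 also: cells stimulated with carbachol in lithium chloride buffer; plate controls were DMSO basal wells for no effect and reference inhibitor wells for full effect; higher means more IMPase inhibition seen as more IP1 and lower FRET ratio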
Target sequence (P97697 whole entry, looked up): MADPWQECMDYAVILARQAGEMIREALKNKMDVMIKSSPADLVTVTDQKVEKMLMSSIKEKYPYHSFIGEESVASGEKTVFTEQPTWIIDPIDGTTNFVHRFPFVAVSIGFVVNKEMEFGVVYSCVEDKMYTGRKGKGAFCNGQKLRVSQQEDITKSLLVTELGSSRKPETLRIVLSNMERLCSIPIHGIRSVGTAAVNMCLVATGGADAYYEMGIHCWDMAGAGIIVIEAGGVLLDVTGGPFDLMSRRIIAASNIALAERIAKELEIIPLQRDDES
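Measured: the HTRF emission ratio (665/620 nm) plus the 620 nm donor channel, each fitted to the Hill equation to give AC50. Cells were CHO-M1 given compounds up to 46 uM and a 30 min carbachol stimulation at 37C.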
IMPase Li cell: qHTS Assay for Identifying the Cell-Membrane Permeable IMPase Inhibitors: Potentiation with Lithium; CHO-M1 cells, IP1 TR-FRET (IP-One), carbachol + lithium; Potency, µM (series often up to 59.4 µM), for the others: at the highest dose activity, negative = IMPase inhibition, usual class: inhibitors; 210,000 tested, 0.35% active;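 also: IP1 builds up when IMPase is blocked and the TR-FRET signal falls; potency is read from the fitted curve at half-maximal effect; plate controls were basal vehicle for no effect and high inhibitor control for full effect; nearly all actives have a fitted effect of over 50% in size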
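CHO cells stably expressing M1 receptor (2000/well) were cultured 16–30 h, then exposed to compounds with a small lithium addition for 30 min at 37C. IP1 was measured by TR-FRET competition; AC50 from Hill fits.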
Starred values were filed as active, the others as inactive; u = inconclusive; x = not tested or not shown; [ ] = remark or other dose. Compounds with a hit are over-represented: about 11% of the library has one in this group of screens. Unless noted, calls follow the shape of the dose curve; as a rule, active = well fitted curve in the direction sought with a large enough effect; inconclusive = small, poorly fitted or top-dose-only effect, or another doubt; inactive = no such curve, though single readings can be large; an effect the other way counts as inactive or inconclusive. Unless noted, % is scaled to controls: 0 for no effect and ±100 for the full control effect.

SMILES	HPGD inh	ALDH1A1 inh	PNC inhibitor	12-hLO inh	IMPase inh	IMPase Li cell
CC1CCN(c2c(NCc3ccc(C(=O)NCc4ccco4)cc3)c(=O)c2=O)CC1	11.2µM*	1.8%	54.8	-0.7%	x	3.0%
S=C1NC(c2cccs2)=CC(c2ccc(Br)cc2)N1 (centres undefined)	31.6µM*	0.398µM*	63.1	u	x	-7.1%
O=C(c1ccco1)N1CCC2(CC1)CN(c1cccc(-c3ccccc3)c1)C2	u	u	x	-3.4%	x	2.5%
Cc1nc(Nc2c(Cl)cccc2Cl)sc1C(=O)Nc1ccccc1	-1.7%	14.1µM*	34.2	-5.4%	8.5	5.3%
COc1cccc(Cn2cnc3c2c(=O)n(C)c(=O)n3C)c1	x	x	x	x	0.1	x
Cc1ccc(-n2nnnc2CCl)cc1	x	22.4µM*	x	x	x	6.0%
COc1ccccc1C(c1nnnn1C(C)(C)C)N1CCN(C(=O)c2ccco2)CC1 (centres undefined)	1.6%	25.1µM*	-11.7	-1.7%	2.5	-7.5%[38.3 µM]
O=C(N/N=C1/C[C@@H](O)[C@@H](O)[C@@H]2[C@@H]3C(=O)N(Cc4ccc5c(c4)OCO5)C(=O)[C@H]3CC[C@H]12)OCc1ccccc1	x	-3.8%[13.5 µM]	x	x	x	x
CCC(=O)[C@@]1(C)[C@H](C)C[C@@H]2[C@@H]3CCC4=CC(=O)C=C[C@@]4(C)[C@H]3[C@H](O)C[C@]21C	-2.6%	0.7%[20.9 µM]	x	-0.7%[25.6 µM]	10.1[20.6 µM]	13.4%
COc1ccc(C2C(C#N)=C(N)OC3=C2C(=O)CC(C)(C)C3)cc1Cn1nc(C)c([N+](=O)[O-])c1C (centres undefined)	1.2%	2.2%	4.6	-0.6%	7.4	5.7%
CCCC1=C(C(=O)OCC)C(c2cccs2)C(C#N)=C(N)O1 (centres undefined)	-19.0%	u	-23.6	-29.1%	-11.9	14.0%[38.3 µM]
CSCCC(=O)Nc1nc(-c2ccccn2)cs1	x	28.2µM*	x	x	x	-7.4%
COCCCNC(=O)CCCOc1ccccc1	14.1µM*	-11.0%	u	-3.9%	5.1	-6.7%[38.3 µM]
COc1ccccc1NC(=O)C1=C(C)Nc2nnnn2C1c1ccccn1 (centres undefined)	-3.0%	12.6µM*	-25.4	2.9%	3.3	25.1%[38.3 µM]
Cc1cccc(N2CSC3=C(C#N)C(c4ccc(C)o4)CC(=O)N3C2)c1 (centres undefined)	8.91µM*	8.91µM*	u	-25.6%	-8.1	-14.3%[38.3 µM]
COc1ccc(NC(=O)C2CCCN(S(=O)(=O)c3ccc(Br)s3)C2)cc1 (centres undefined)	x	x	x	x	-2.3	x
O=C1CC(c2ccccc2)=Nc2ccccc2N1	-9.7%	u	-10.1	-0.8%	-4.1	22.0%[38.3 µM]
COc1ccc2c(c1)-c1nc(NC(=O)c3ccc(C)cc3)sc1CC2	x	x	x	x	18.2	x
Cc1csc2nc(CSc3nc4ccccc4o3)c(Br)n12	14.1µM*	22.4µM*	15.9	-3.2%	22.0	42.4%[38.3 µM]
CC(C)(C)n1nnnc1C(c1cccc(C#N)c1)N1CCN2CCCC2C1 (centres undefined)	1.2%	20µM*	16.0	-2.9%	11.6	16.0%[38.3 µM]
Cc1n[nH]c(=S)n1/N=C/c1ccccc1OCc1ccc(Cl)cc1	10µM*	-6.2%	u	-16.5%	11.0	-1.2%[38.3 µM]
Cn1c(N2CCCCC2)nc2c1c(=O)[nH]c(=O)n2C	-8.3%	u	-105.7*	-7.8%	1.5	7.1%[38.3 µM]
COC(=O)c1ccc(C)c(NS(=O)(=O)c2ccc(OC)cc2)c1	-1.8%	0.794µM*	-93.8*	-9.6%	5.8	-4.6%[38.3 µM]
Nc1ccc(C(=O)OCc2nc3ccccc3s2)cc1	x	10.4%	x	x	x	5.8%
C[C@@H]1Nc2ccc(Cl)cc2S(=O)(=O)N1	u	u	x	-3.1%	-17.3	-2.4%

Assay outcomes deposited in PubChem BioAssay by National Center for Advancing Translational Sciences (NCATS).
